Legend:
Conditions in all cases: treatment time: 24 h
[1] = tested on: HepG2-ACTB-RAB5A; assay: lowest phenotypically active concentration; higher = less potent
Summary of the method: (§1)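 After 24 h at 0.3, 1, 3 or 9 µM, with four wells per treatment, fifteen gene-edited A549, HepG2 and WPMY1 reporter lines carrying BFP, GFP and RFP/FusionRed were imaged live. Each well's live-cell features were expressed relative to solvent control wells. Deviation required ≥3 of 4 wells past the 95th percentile of control Euclidean distances, and reproducibility a median replicate Pearson correlation over the 95th percentile of non-replicates. Phenotypic activity rested on both.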

[2] = tested on: A549-ACTB-RAB5A; assay: phenotypically active (imaging signature differs from DMSO and reproducible) at any of 0.3-9 uM (binary (1 = active, 0 = inactive)); higher = active
Summary of the method: as §1

[3] = tested on: A549-CANX-COX4; assay: as above
Summary of the method: as §1

[4] = tested on: A549-GM130-SQSTM1; assay: as above
Summary of the method: as §1

[5] = tested on: A549-TP53BP1-CLTA; assay: as above
Summary of the method: as §1

[6] = tested on: A549-TUBA1B-RELA; assay: as above
Summary of the method: as §1

[7] = tested on: HepG2-ACTB-RAB5A; assay: as above
Summary of the method: as §1

[8] = tested on: HepG2-CANX-COX4; assay: as above
Summary of the method: as §1

[9] = tested on: HepG2-GM130-SQSTM1; assay: as above
Summary of the method: as §1

[10] = tested on: HepG2-TP53BP1-CLTA; assay: as above
Summary of the method: as §1

[11] = tested on: HepG2-TUBA1B-RELA; assay: as above
Summary of the method: as §1

[12] = tested on: WPMY1-ACTB-RAB5A; assay: as above
Summary of the method: as §1

[13] = tested on: WPMY1-CANX-COX4; assay: as above
Summary of the method: as §1

[14] = tested on: WPMY1-GM130-SQSTM1; assay: as above
Summary of the method: as §1

[15] = tested on: WPMY1-TP53BP1-CLTA; assay: as above
Summary of the method: as §1

[16] = tested on: WPMY1-TUBA1B-RELA; assay: as above
Summary of the method: as §1

[17] = tested on: WPMY1-GM130-SQSTM1; assay: lowest phenotypically active concentration; higher = less potent
Summary of the method: as §1

[18] = tested on: A549-GM130-SQSTM1; assay: as above
Summary of the method: as §1

[19] = tested on: HepG2-GM130-SQSTM1; assay: as above
Summary of the method: as §1

COCCCOc1ccnc(CS(=O)c2nc3ccccc3[nH]2)c1C (stereo unspecified) [rabeprazole]
9 µM: lowest phenotypically active concentration [1]
active: phenotypically active [7] 1 | phenotypically active [11] 1
inactive: phenotypically active [2] 0 | phenotypically active [3] 0 | phenotypically active [4] 0 | phenotypically active [5] 0 | phenotypically active [6] 0 | phenotypically active [8] 0 | phenotypically active [9] 0 | phenotypically active [10] 0 | phenotypically active [12] 0 | phenotypically active [13] 0 | phenotypically active [14] 0 | phenotypically active [15] 0 | phenotypically active [16] 0

Cc1cc(C(=O)Nc2cccc(C(=O)Nc3cccc(C(F)(F)F)c3)c2)on1
inactive: phenotypically active [2] 0 | phenotypically active [3] 0 | phenotypically active [4] 0 | phenotypically active [5] 0 | phenotypically active [6] 0 | phenotypically active [7] 0 | phenotypically active [9] 0 | phenotypically active [10] 0 | phenotypically active [11] 0 | phenotypically active [12] 0 | phenotypically active [13] 0 | phenotypically active [14] 0 | phenotypically active [15] 0 | phenotypically active [16] 0
active: phenotypically active [8] 1

Cc1c(C)c2c(c(C)c1O)CC[C@@](C)(CCC[C@H](C)CCC[C@H](C)CCCC(C)C)O2 [Tocopherol (R,S)]
inactive: phenotypically active [2] 0 | phenotypically active [3] 0 | phenotypically active [4] 0 | phenotypically active [5] 0 | phenotypically active [6] 0 | phenotypically active [7] 0 | phenotypically active [9] 0 | phenotypically active [10] 0 | phenotypically active [11] 0 | phenotypically active [12] 0 | phenotypically active [13] 0 | phenotypically active [14] 0 | phenotypically active [15] 0 | phenotypically active [16] 0
active: phenotypically active [8] 1

CCc1c(C(=O)Nc2cc(S(=O)(=O)N(CC)CC)ccc2O)[nH]c(C)c1C(C)=O
active: phenotypically active [7] 1 | phenotypically active [8] 1 | phenotypically active [14] 1
inactive: phenotypically active [2] 0 | phenotypically active [3] 0 | phenotypically active [4] 0 | phenotypically active [5] 0 | phenotypically active [6] 0 | phenotypically active [9] 0 | phenotypically active [10] 0 | phenotypically active [11] 0 | phenotypically active [12] 0 | phenotypically active [13] 0 | phenotypically active [15] 0 | phenotypically active [16] 0
9 µM: lowest phenotypically active concentration [1] | lowest phenotypically active concentration [17]

CC(C)[C@@H](C)/C=C/[C@@H](C)[C@H]1CC[C@H]2C3=CC=C4C[C@@H](O)CC[C@]4(C)[C@H]3CC[C@]12C [Ergosterine]
active: phenotypically active [4] 1 | phenotypically active [6] 1 | phenotypically active [9] 1
9 µM: lowest phenotypically active concentration [18] | lowest phenotypically active concentration [19]
inactive: phenotypically active [2] 0 | phenotypically active [3] 0 | phenotypically active [5] 0 | phenotypically active [7] 0 | phenotypically active [8] 0 | phenotypically active [10] 0 | phenotypically active [11] 0 | phenotypically active [12] 0 | phenotypically active [13] 0 | phenotypically active [14] 0 | phenotypically active [15] 0 | phenotypically active [16] 0

CCOc1nc(NC(=O)Cc2cc(OC)ccc2OC)cc(N)c1C#N
active: phenotypically active [6] 1
inactive: phenotypically active [2] 0 | phenotypically active [3] 0 | phenotypically active [4] 0 | phenotypically active [5] 0 | phenotypically active [7] 0 | phenotypically active [8] 0 | phenotypically active [9] 0 | phenotypically active [10] 0 | phenotypically active [11] 0 | phenotypically active [12] 0 | phenotypically active [13] 0 | phenotypically active [14] 0 | phenotypically active [15] 0 | phenotypically active [16] 0

CC(C)N(CCCNC(=O)Nc1ccc(C(C)(C)C)cc1)C[C@H]1O[C@@H](n2ccc3c(N)ncnc32)[C@H](O)[C@@H]1O
active: phenotypically active [7] 1 | phenotypically active [9] 1 | phenotypically active [10] 1 | phenotypically active [11] 1 | phenotypically active [16] 1
≤ 0.3 µM: lowest phenotypically active concentration [19]
inactive: phenotypically active [2] 0 | phenotypically active [3] 0 | phenotypically active [4] 0 | phenotypically active [5] 0 | phenotypically active [6] 0 | phenotypically active [8] 0 | phenotypically active [12] 0 | phenotypically active [13] 0 | phenotypically active [14] 0 | phenotypically active [15] 0
9 µM: lowest phenotypically active concentration [1]

O=C1NN(c2ccc(F)c(Cl)c2)C(=O)/C1=C\c1ccc([N+](=O)[O-])o1
active: phenotypically active [4] 1 | phenotypically active [13] 1 | phenotypically active [14] 1
inactive: phenotypically active [2] 0 | phenotypically active [3] 0 | phenotypically active [5] 0 | phenotypically active [6] 0 | phenotypically active [7] 0 | phenotypically active [8] 0 | phenotypically active [9] 0 | phenotypically active [10] 0 | phenotypically active [11] 0 | phenotypically active [12] 0 | phenotypically active [15] 0 | phenotypically active [16] 0
3 µM: lowest phenotypically active concentration [18]
9 µM: lowest phenotypically active concentration [17]

O=C(O)COc1ccc(Br)cc1/C=C1\SC(=S)N(Cc2cccnc2)C1=O
active: phenotypically active [4] 1 | phenotypically active [9] 1 | phenotypically active [14] 1
inactive: phenotypically active [2] 0 | phenotypically active [3] 0 | phenotypically active [5] 0 | phenotypically active [6] 0 | phenotypically active [7] 0 | phenotypically active [8] 0 | phenotypically active [10] 0 | phenotypically active [11] 0 | phenotypically active [12] 0 | phenotypically active [13] 0 | phenotypically active [15] 0 | phenotypically active [16] 0
3 µM: lowest phenotypically active concentration [19] | lowest phenotypically active concentration [17]
9 µM: lowest phenotypically active concentration [18]

Cc1cc(C)c(C)c(S(=O)(=O)Nc2ccc(N3CC[C@H](C(=O)O)C3)c3ccccc23)c1C
inactive: phenotypically active [2] 0 | phenotypically active [3] 0 | phenotypically active [5] 0 | phenotypically active [6] 0 | phenotypically active [7] 0 | phenotypically active [8] 0 | phenotypically active [10] 0 | phenotypically active [11] 0 | phenotypically active [12] 0 | phenotypically active [13] 0 | phenotypically active [15] 0 | phenotypically active [16] 0
9 µM: lowest phenotypically active concentration [18] | lowest phenotypically active concentration [19]
active: phenotypically active [4] 1 | phenotypically active [9] 1 | phenotypically active [14] 1
1 µM: lowest phenotypically active concentration [17]

O=C(/C=C/c1ccc(O)cc1)c1ccc(O)cc1O [Isoliquiritigenin]
9 µM: lowest phenotypically active concentration [19]
active: phenotypically active [6] 1 | phenotypically active [9] 1 | phenotypically active [13] 1 | phenotypically active [15] 1
inactive: phenotypically active [2] 0 | phenotypically active [3] 0 | phenotypically active [4] 0 | phenotypically active [5] 0 | phenotypically active [7] 0 | phenotypically active [8] 0 | phenotypically active [10] 0 | phenotypically active [11] 0 | phenotypically active [12] 0 | phenotypically active [14] 0 | phenotypically active [16] 0
